Among the test systems are DU-145 prostate; K-562 leukemia; MALME-3M melanoma; MDA-MB-231 breast; RXF 393 renal; SF-268 CNS; SF-295 CNS; SF-539 CNS; UACC-257 melanoma; M14 melanoma; HCT-15 colon; HT29 colon; SNB-75 CNS; SNB-19 CNS; U251 CNS; PC-3 prostate; UACC-62 melanoma; LOX IMVI melanoma; SK-MEL-28 melanoma; SK-MEL-5 melanoma.
Assay in all cases: NCI-60 one-dose screen, 48 h (100 = growth as untreated, 0 = no growth, -100 = all killed)
Conditions in all cases: 10 µM unless noted

Compounds without any hit were thinned out: in the full panel of roughly 83,000, 20% have a hit.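 Activity criterion: percent growth below 10, measured after cells in 96-well plates were exposed to a single compound concentration for 48 hours.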 A number with no mark means an inactive call. Active and inactive are the calls of the source.

As to `CC(=O)OC[C@H]1OC(Sc2sc(C(=O)c3ccc(Br)cc3)c(N)c2-c2nc3ccccc3s2)[C@H](OC(C)=O)[C@@H](OC(C)=O)[C@H]1OC(C)=O` (stereo not given in full), the growth with DU-145 prostate is 110%; with K-562 leukemia, 92.2%; with MALME-3M melanoma, 98.1%; with MDA-MB-231 breast it was 80.6%; with RXF 393 renal it was 115%; in the assay with SF-268 CNS it was 93%. The growth is 97.1% in the assay with SF-295 CNS; 95.2% in the assay with SF-539 CNS; 104% in the assay on UACC-257 melanoma; 96.1% with M14 melanoma; 99.7% in the assay with HCT-15 colon; 106% in the assay with HT29 colon. The growth in the assay on SNB-75 CNS is 74.5%; in the assay on SNB-19 CNS, 87.4%; with U251 CNS it was 96.2%; with PC-3 prostate it was 70.8%; with UACC-62 melanoma it was 60.4%; in the assay with LOX IMVI melanoma, 96.8%. In addition, the growth with SK-MEL-28 melanoma is 104%.

As for `CC(=O)Oc1ccccc1C(=O)N=C1[Se]CCCN1C(=O)c1ccccc1OC(C)=O`, the growth was 15.8% in the assay with DU-145 prostate; 32.1% in the assay with K-562 leukemia; -27.1% (active) in the assay on MALME-3M melanoma; -57.6% (active) in the assay on MDA-MB-231 breast; 6.8% (active) in the assay with RXF 393 renal; -14.1% (active) in the assay with SF-268 CNS. Besides, the growth is 17.5% with SF-295 CNS; -42.5% (active) in the assay on SF-539 CNS; 57.4% with UACC-257 melanoma; -10.4% (active) in the assay on M14 melanoma; 21.5% in the assay with HCT-15 colon; 95.5% with HT29 colon. In addition, the growth with SNB-75 CNS was -28.9% (active); in the assay with SNB-19 CNS, -55.1% (active); in the assay on U251 CNS, 23.4%; in the assay on PC-3 prostate, 19.6%; in the assay with UACC-62 melanoma, 73.6%; with LOX IMVI melanoma, -64.1% (active). Also, the growth in the assay with SK-MEL-28 melanoma is 18.5%.

On to `CCCCNc1nc(NN2C(=O)c3cccc4cccc(c34)C2=O)nc(-n2cnc3ccccc32)n1`, for which the growth in the assay with DU-145 prostate is 98.6%; with K-562 leukemia, 34%; in the assay on MALME-3M melanoma it was 105%; with MDA-MB-231 breast, 87.8%; in the assay with RXF 393 renal, 74.8%; in the assay with SF-268 CNS it was 89.9%. The growth in the assay with SF-295 CNS is 88.9%; in the assay with SF-539 CNS, 75.9%; with UACC-257 melanoma, 99%; in the assay on M14 melanoma it was 103%; with HCT-15 colon, 85.2%; with HT29 colon, 98%. The growth with SNB-75 CNS is 85.8%; with SNB-19 CNS, 86.9%; in the assay with U251 CNS it was 69.3%; with PC-3 prostate, 77.4%; in the assay on UACC-62 melanoma, 88.3%.

Turning to `c1ccc2c(-c3nc(-c4c[nH]c5ccncc45)cs3)c[nH]c2c1`, the growth with DU-145 prostate was 44.5%; in the assay with K-562 leukemia it was -32% (active); in the assay with MALME-3M melanoma, -48.8% (active); in the assay with MDA-MB-231 breast, 12.7%; with RXF 393 renal it was 74.9%; with SF-268 CNS, 68.5%. For the same compound, the growth in the assay on SF-295 CNS is 50.2%; in the assay on SF-539 CNS, 53%; in the assay with UACC-257 melanoma, 96.1%; in the assay on M14 melanoma, -69.7% (active); in the assay with HCT-15 colon, 6% (active); in the assay with HT29 colon, 2.05% (active). Also, the growth in the assay with SNB-75 CNS was 57.6%; in the assay with SNB-19 CNS, 86.5%; in the assay on U251 CNS it was -14.9% (active); in the assay on PC-3 prostate, 46.7%; with SK-MEL-5 melanoma, 51.1%; with UACC-62 melanoma, 87.1%. Besides, the growth in the assay with SK-MEL-28 melanoma is -89.8% (active).

On to `COc1ccc(-n2c(N)c(-c3nc4ccccc4[nH]3)cc(C#N)c2=O)cc1`, for which the growth is 87.9% in the assay on DU-145 prostate; 93.5% with K-562 leukemia; 92.1% in the assay with MALME-3M melanoma; 90.8% with MDA-MB-231 breast; 67.2% in the assay with RXF 393 renal; 95.8% in the assay on SF-268 CNS. In addition, the growth was 94.1% with SF-295 CNS; 77.2% in the assay on SF-539 CNS; 96.4% in the assay with UACC-257 melanoma; 109% with M14 melanoma; 89.4% in the assay on HCT-15 colon; 90.2% in the assay on HT29 colon. Further, the growth in the assay on SNB-75 CNS is 60.5%; in the assay with SNB-19 CNS it was 78.9%; in the assay with U251 CNS, 103%; in the assay on PC-3 prostate it was 85.4%; in the assay on UACC-62 melanoma, 102%; in the assay with LOX IMVI melanoma it was 98.2%. Moreover, in the assay with SK-MEL-28 melanoma, the growth was 100%.

Turning to `COc1cc(-c2nc3sccn3c2-c2ccnc(NCCCNS(=O)(=O)c3ccc(F)cc3)n2)ccc1F`, the growth in the assay on DU-145 prostate was 76.1%; in the assay with K-562 leukemia, 38.2%; in the assay on MALME-3M melanoma it was 75.1%; with MDA-MB-231 breast it was 86.1%; with RXF 393 renal, 71.6%; with SF-268 CNS, 74.2%. Besides, the growth in the assay with SF-295 CNS was 57.1%; with SF-539 CNS it was 95.6%; with UACC-257 melanoma it was 77.8%; in the assay on M14 melanoma it was 53.6%; in the assay on HCT-15 colon it was 44.8%; in the assay on HT29 colon it was 61%. Besides, the growth is 59.9% in the assay with SNB-75 CNS; 96.3% with SNB-19 CNS; 91.4% in the assay on U251 CNS; 46.8% in the assay on PC-3 prostate; 29.7% in the assay with UACC-62 melanoma; 48.3% in the assay with LOX IMVI melanoma. In addition, the growth with SK-MEL-28 melanoma is 73.9%.

In the case of `Cc1ccc2sc3c(NCCN)nc4ccccc4c3c(=O)c2c1`, the growth is 64.1% in the assay on DU-145 prostate; 0.362% (active) in the assay with K-562 leukemia; 102% in the assay with MALME-3M melanoma; 41.7% with MDA-MB-231 breast; 89.8% with RXF 393 renal; 74.5% in the assay with SF-268 CNS. Besides, the growth in the assay on SF-295 CNS was 105%; in the assay with SF-539 CNS, 70.8%; with UACC-257 melanoma, 108%; in the assay with M14 melanoma it was 86.7%; in the assay with HCT-15 colon it was 29%; in the assay on HT29 colon, 10.8%. Moreover, the growth in the assay on SNB-75 CNS is 77.2%; in the assay with SNB-19 CNS it was 81%; with U251 CNS, 49.7%; in the assay with PC-3 prostate, 79.5%; with SK-MEL-5 melanoma it was 95.6%; in the assay on UACC-62 melanoma, 99.4%. In the assay on SK-MEL-28 melanoma, the growth was 111%.

With `Cc1ncc(C(=O)Nc2ccc(CN3CCN(C)CC3)c(C(F)(F)F)c2)cc1C#Cc1ccc(N)nc1`, the growth in the assay with DU-145 prostate was 18.1%; in the assay with K-562 leukemia, 5.34% (active); with MALME-3M melanoma, -88.9% (active); in the assay on MDA-MB-231 breast, -64.3% (active); in the assay on RXF 393 renal it was -60.2% (active); in the assay with SF-268 CNS it was -11.9% (active). Moreover, the growth in the assay on SF-295 CNS is 18.5%; with SF-539 CNS, -39.3% (active); in the assay with UACC-257 melanoma it was 0.961% (active); in the assay with M14 melanoma it was -56.8% (active); in the assay on HCT-15 colon, 6.59% (active); in the assay with HT29 colon, 18.1%. Further, the growth in the assay on SNB-75 CNS is -57.3% (active); with SNB-19 CNS it was 26.9%; in the assay on U251 CNS, 17.6%; with PC-3 prostate it was 10.9%; in the assay with UACC-62 melanoma, -70.2% (active); with LOX IMVI melanoma, -94.9% (active). Besides, the growth in the assay on SK-MEL-28 melanoma was -46.2% (active).

The values are drawn from PubChem BioAssay (NCI).
